The values that follow come from the supplement of paper PMC3545927.

This is one part of the list. The hit rate among all sequences tested is not known here.

This test has as its target furin, P09958. Briefly: furin cleavage Z-score vs untreated control; higher = more cleavage, active = 3.5 or more, inactive = 1 or less, 8 variable residues between constant flanks. The method, boiled down: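 Furin cleavage was scored on 8-mer peptides joined to a cDNA oligonucleotide and bound to magnetic beads at the N-terminus. Digestion with purified furin (1:10 enzyme:substrate, 0.01 ml, 50 mM HEPES pH 7.5, CaCl2, NaCl) lasted 7.5, 15 or 30 min. Freed DNA was tagged with adapters by PCR, sequenced and counted; the cleavage Z-score is the lowess-adjusted log count versus furin-free reactions, scaled by median absolute deviation.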

furin, P09958, sequence (P09958 whole entry): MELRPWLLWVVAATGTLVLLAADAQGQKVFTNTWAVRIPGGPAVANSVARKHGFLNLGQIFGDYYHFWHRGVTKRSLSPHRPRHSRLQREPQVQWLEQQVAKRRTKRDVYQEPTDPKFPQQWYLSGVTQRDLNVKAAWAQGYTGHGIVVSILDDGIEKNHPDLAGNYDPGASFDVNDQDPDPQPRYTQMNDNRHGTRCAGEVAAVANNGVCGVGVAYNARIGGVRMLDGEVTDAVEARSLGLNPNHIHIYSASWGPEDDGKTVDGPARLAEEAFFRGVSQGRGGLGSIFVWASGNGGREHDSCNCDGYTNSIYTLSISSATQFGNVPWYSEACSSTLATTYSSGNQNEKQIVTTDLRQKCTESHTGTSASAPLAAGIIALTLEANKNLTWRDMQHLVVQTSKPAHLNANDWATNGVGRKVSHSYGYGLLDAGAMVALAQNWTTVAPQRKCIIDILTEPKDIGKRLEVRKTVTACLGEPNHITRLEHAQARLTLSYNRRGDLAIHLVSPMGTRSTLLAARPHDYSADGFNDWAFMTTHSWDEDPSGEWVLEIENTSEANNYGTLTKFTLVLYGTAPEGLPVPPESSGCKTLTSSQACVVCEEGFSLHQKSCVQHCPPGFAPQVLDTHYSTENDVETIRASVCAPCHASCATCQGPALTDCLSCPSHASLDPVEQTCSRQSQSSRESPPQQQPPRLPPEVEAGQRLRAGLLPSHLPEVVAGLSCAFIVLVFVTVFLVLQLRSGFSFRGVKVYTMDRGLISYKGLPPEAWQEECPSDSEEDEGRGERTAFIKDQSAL

In the case of CATTPCSGDWAGNASASA [HC1911], the “furin cleavage Z-score” value by setting is: (7.5 min) 1.59; (15 min) -1.02 (inactive); (30 min) 0.621 (inactive).
On the same counts, the results for CAEVGTSTWVAGNASASA [HC2196] are 0.089 (inactive), 1.37 and 0.992 (inactive).
Take CAEVVTSTWSAGNASASA [HC2257]: the “furin cleavage Z-score” value runs as follows: (7.5 min) 0.148 (inactive); (15 min) -0.0297 (inactive); (30 min) 0.967 (inactive).
On the same counts, the results for CASTPCSEHLAGNASASA [HC2532] are 1.63, 0.136 (inactive) and -0.509 (inactive).
Turning to CAVEFLVQAWAGNASASA [HC1471], the “furin cleavage Z-score” value (7.5 min) is -1.03 (inactive), the “furin cleavage Z-score” value (15 min) is -0.538 (inactive) and the “furin cleavage Z-score” value (30 min) was 0.302 (inactive).
On the same counts, the results for CALEDNVTPIAGNASASA [HC1434] are -0.871 (inactive), -0.336 (inactive) and -2.15 (inactive).
With CAADLEVVTSAGNASASA [HC986], the “furin cleavage Z-score” value was 0.0893 (inactive) (7.5 min), -0.606 (inactive) (15 min) and -0.099 (inactive) (30 min).
With CARPSRQIHKAGNASASA [FS-2286], the “furin cleavage Z-score” value is, setting by setting: (7.5 min) 1.18; (15 min) -0.223 (inactive); (30 min) 1.59.
As for CARPSRVARDAGNASASA [FS-1565], the “furin cleavage Z-score” value is, setting by setting: (7.5 min) 13.5 (active); (15 min) 13.3 (active); (30 min) 9.92 (active).
For CATSSRRKRDAGNASASA [FS-630] the same measures were 11 (active), 10.2 (active) and 7.47 (active).
On the same counts, the results for CARPSRPWRDAGNASASA [FS-1479] are -0.109 (inactive), 1.22 and 0.811 (inactive).
As for CAYDSMKKRDAGNASASA [FS-389], the “furin cleavage Z-score” value (7.5 min) was 0.389 (inactive), the “furin cleavage Z-score” value (15 min) is 0.234 (inactive) and the “furin cleavage Z-score” value (30 min) is 0.576 (inactive).
For CATSSRSARKAGNASASA [FS-1617] the same measures were -0.831 (inactive), 2.68 and 0.36 (inactive).
For CATSNSLKRDAGNASASA [FS-885] the same measures were -0.606 (inactive), 0.0826 (inactive) and -0.0438 (inactive).
For CAIITRWKRDAGNASASA [FS-1013], the “furin cleavage Z-score” value was 11.5 (active) (7.5 min), 11.3 (active) (15 min) and 8.16 (active) (30 min).
For CAQYLAGLSTAGNASASA [HC1047] the same measures were -0.145 (inactive), 1 and 1.23.
On to CARKKKAWIYAGNASASA [FS-2559], for which the “furin cleavage Z-score” value is 0.615 (inactive) (7.5 min), -1.67 (inactive) (15 min) and -1.6 (inactive) (30 min).
For the sequence CAVGCCSMSYAGNASASA [HC2016], the “furin cleavage Z-score” value runs as follows: (7.5 min) -0.196 (inactive); (15 min) -0.437 (inactive); (30 min) 1.21.
For CAQSPRSFQKAGNASASA [TR4] the same measures were -0.296 (inactive), -2.07 (inactive) and -0.29 (inactive).
On the same counts, the results for CALMGYIPLVAGNASASA [HC227] are 0.341 (inactive), 2.34 and -0.327 (inactive).
For CAMEICSQHLAGNASASA [HC1704] the same measures were 0.947 (inactive), 2.02 and 0.46 (inactive).
Turning to CARAERAARFAGNASASA [FS-185], the “furin cleavage Z-score” value (7.5 min) was 0.624 (inactive), the “furin cleavage Z-score” value (15 min) is 2.79 and the “furin cleavage Z-score” value (30 min) was determined as 2.55.
For CARRHRTYRWAGNASASA [FS-864] the same measures were 7.43 (active), 9.85 (active) and 11.3 (active).
Regarding CARRHRRPRRAGNASASA [FS-1074], the “furin cleavage Z-score” value runs as follows: (7.5 min) 5.28 (active); (15 min) 6.77 (active); (30 min) 6.21 (active).
With CARAERRPRRAGNASASA [FS-1059], the “furin cleavage Z-score” value is, setting by setting: (7.5 min) 8.38 (active); (15 min) 9.79 (active); (30 min) 8.17 (active).
On the same counts, the results for CARRHRKKKRAGNASASA [FS-918] are 0.00638 (inactive), 0.147 (inactive) and 0.539 (inactive).
For CAKEVKAAASAGNASASA [HC1405] the same measures were 0.037 (inactive), -0.691 (inactive) and 0.852 (inactive).
